# Test results reported in PubChem BioAssay (NCATS).
# Inconclusive results are not listed. A number with no mark means an inactive call. The source made the active and inactive calls. Calls come from the whole dose curve; as a rule, active = well fitted inhibition curve with a large enough effect; inconclusive = small, poorly fitted or top-dose-only effect; inactive = flat fitted curve, though single readings scatter.
# Molecular target: Calcium and integrin-binding protein 1 (Homo sapiens) (UniProt Q99828)
# Experiment: Primary qHTS for Identification of Calcium Integrin Binding Protein 1 (CIB1) Competitor (AID 1508620); note: top concentration of the series differs between compounds
# Conditions: CIB1-GST / FITC-alphaIIb peptide fluorescence polarization; series mostly up to 114 µM; activity change, negative = inhibition: at the top concentration
# Procedure, shortened: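 Fluorescence polarization competition: GST-tagged CIB1 (1 uM final) preincubated with compound 15 min at room temperature, then FITC-labelled alphaIIb peptide (100 nM final) added. After 15 min at room temperature, polarization read at Ex 480/Em 540.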
# % is set by controls: 0 for no effect and ±100 for the full control effect.
# Sequence of Calcium and integrin-binding protein 1 (Homo sapiens) (Q99828 whole entry, looked up): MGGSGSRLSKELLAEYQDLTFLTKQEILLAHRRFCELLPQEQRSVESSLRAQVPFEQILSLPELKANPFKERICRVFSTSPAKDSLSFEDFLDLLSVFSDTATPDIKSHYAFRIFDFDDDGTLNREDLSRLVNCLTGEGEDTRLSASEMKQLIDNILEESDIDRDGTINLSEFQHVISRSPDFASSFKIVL
SMILES,"activity change, negative = inhibition",Potency
Cc1cc(C)nc(NC(=S)N2CCN(c3ccc(NS(C)(=O)=O)nn3)CC2)c1,-7.36%,
O=C1CCc2cc(S(=O)(=O)Nc3cccc(B(O)O)c3)ccc2N1,-2.25%,
O=C(Nc1cccnc1)c1cccs1,-5.85%,
Cc1cc2c(s1)c1cnn(Cc3c(F)c(F)cc(F)c3F)c(=O)c1n2C,2.85%,
CN(Cc1ccco1)c1ncnc2ccc(-c3cccc(Cl)c3)cc12,4.21%,
Cc1cccc(-c2ccc3ncnc(NCc4cccnc4)c3c2)c1,5.01%,
COc1cccc(CNc2ccc([S+](=O)([O-])Nc3ccccc3)cc2)c1Cl,6.76%,
O=C(Nc1ccc(Cl)c(Cl)c1)Nc1ccc(-c2ccncc2)s1,-0.361%,
C[C@@H](O)c1ccc(-c2ccc3ncnc(NCc4cccs4)c3c2)o1,,inactive
NC(=O)C1CCN(c2nc(-c3ccccc3C(F)(F)F)cs2)CC1,0.958%,
Cc1cc2c(s1)c1cnn(Cc3c(F)c(F)c(C)c(F)c3F)c(=O)c1n2C,7.83%,
COc1cccc(CNc2ccc(S(=O)(=O)Nc3ccc(-c4ccccc4)cc3)cc2)c1O,-1.31%,
Cc1ccc(OCCn2c(CCNC(=O)c3ccc(F)cc3F)nc3ccccc32)cc1,7.31%,
CC(C)(C)c1ccc(CSc2nc3ncc(Br)cc3[nH]2)cc1,0.596%,
CCN(Cc1ccccc1)c1ccc(Br)cn1,-1.61%,
O=C(Cc1ccc(Cl)c(Cl)c1)Nc1ccc([S+](=O)([O-])Nc2ccc([N+](=O)[O-])cc2)cc1,-12.3%,
FC(F)(F)c1cc(-c2ccc(CNc3nc(C4CCCC4)nc4ccccc34)cc2)ccn1,18.9%,
N#Cc1ccc(-c2ccc(CNc3ccc(N4CCN5CCCCC5C4)cc3)o2)cc1 (stereo not given),0.863%,
Fc1cc(Cl)cc(-c2ccc(CNc3nc(-c4ccccc4C(F)(F)F)nc4ccccc34)cc2)c1,36.4%,
O=C(O)c1cccc(-c2noc(-c3ccccc3C(F)(F)F)n2)c1,-2.68%,

SMILES,"activity change, negative = inhibition",Potency
O=C1CCc2cc(S(=O)(=O)Nc3ccc(-c4ccccc4)cc3)ccc2N1,6.15%,
N#CN/C(=N\c1nnc(-c2ccncc2)s1)Nc1ccc(F)c(C(F)(F)F)c1,-13.1%,
Cc1ccc(OCCn2c(CCNC(=O)c3ccccc3)nc3ccccc32)cc1,4.39%,
N#Cc1cccc(-c2ccc(NC(=O)c3cccs3)cn2)c1,1.34%,
O=P(c1ccccc1)(c1ccccc1)c1cnc2ccccn12,-1.31%,
Cc1cc(C)nc(NC(=S)N2CCN(c3ncccc3C#N)CC2)c1,-3.29%,
c1nc(NCc2ccc3c(c2)OCO3)c2cc(-c3ccoc3)ccc2n1,9.37%,
Cc1ccc(OCCn2c(CCNC(=O)CCc3ccc(N)cc3)nc3ccccc32)cc1,2.44%,
CNc1oc(-c2cccc(Cl)c2)nc1C#N,-1.69%,
Oc1ccc(CNc2ccc3ccccc3n2)c2cccnc12,-3.86%,
O=C(Nc1nnc(-c2ccncc2)s1)Oc1ccc2ccccc2c1,0.0482%,
COc1ccc(C2=Nn3c(nnc3-c3ccc(OC)c(OC)c3)SC2)c(OC)c1,3.63%,
Cc1ccc(NS(=O)(=O)c2ccc3c(c2)CC(=O)N3)cc1C,-0.567%,
Cc1ccc(CCCn2c(CCNC(=O)C3CCCCC3)nc3ccccc32)cc1,-0.956%,
CC(=O)Nc1sc2c(c1-c1ccc3c(c1)OCCCO3)CCNC2,-6.49%,
Cc1ccc(CNc2ccc(N3CCN(C)CC3=O)cc2)cc1,-1.44%,
COc1ccc(-c2csc(N3CCC(C(N)=O)CC3)n2)cc1OC,-2.43%,
CCc1ccc(NC(=O)C(=O)NNC(=O)Cc2ccc(Cl)c(Cl)c2)cc1,-5.49%,
COc1ccc(-c2csc(N3CCC(C(N)=O)CC3)n2)cc1,-3.29%,
Cc1ccnc(NC(=S)N2CCN(c3ccc(Cl)c(Cl)c3)CC2)c1,-8.7%,
